Values joined by “and” are separate entries in the source; they are usually repeats but may differ in a detail not shown here. Identical values can stand only once. Active and inactive are the calls of the source. Calls follow the shape of the full dose curve.
Molecular target: Muscarinic acetylcholine receptor M1 (Homo sapiens) (UniProt P11229)
Experiment: Cholinergic receptor muscarinic 1 (CHRM1) small molecule agonists, cell-based qHTS assay (AID 1963589); also: nearly all actives have a fitted effect of over 35% in size
Conditions: CHRM1-CHO cells, agonist mode, calcium flux fluorescence; series mostly up to 76.8 µM; activation: at the top concentration
Text: National Center for Advancing Translational Sciences [NCATS]
Division of Preclinical Innovation [DPI]
U.S. Environmental Protection Agency [EPA]
National Institutes of Environmental Health Sciences [NIEHS]
National Toxicology Program [NTP]
U.S. Food and Drug Administration [FDA]
The CHRM1 is a muscarinic receptor. This receptor plays a crucial role in learning and memory processes and has long been identified as a promising therapeutic target for the improvement of cognitive decline in Alzheimer's disease (AD). The CHRM1-CHO cell line stably expressing human muscarinic acetylcholine receptor M1 (CHRM1) can be used for screening agonists and antagonists of interactions between CHRM1 and its ligands. The CHRM1-CHO Calcium Flux Assay is a homogeneous fluorescence-based assay for detecting the intracellular calcium level using FDSS kinetic plate reader system.
CHRM1-CHO cells were dispensed at 1000 cells/3uL/well in 1536-well black-clear bottom plates using a Multidrop Dispenser. After the assay plates were incubated at a 37 C/5% CO2 incubator for 18 h, 3 uL of Dye Loading Buffer was transferred to the assay plate by a Flying Reagent Dispenser. The assay plates were incubated at 37 C for 1h. For agonist mode, 23 nL of compounds dissolved in DMSO, positive controls or DMSO only was transferred to the assay plate by a pin tool. […] Each test compound was measured at 15 concentrations in three independent runs.
% is scaled to controls: 0 for no effect and ±100 for the full control effect; potency is read from the fitted curve at half-maximal effect.

Chain of Muscarinic acetylcholine receptor M1 (Homo sapiens) (P11229 whole entry, looked up): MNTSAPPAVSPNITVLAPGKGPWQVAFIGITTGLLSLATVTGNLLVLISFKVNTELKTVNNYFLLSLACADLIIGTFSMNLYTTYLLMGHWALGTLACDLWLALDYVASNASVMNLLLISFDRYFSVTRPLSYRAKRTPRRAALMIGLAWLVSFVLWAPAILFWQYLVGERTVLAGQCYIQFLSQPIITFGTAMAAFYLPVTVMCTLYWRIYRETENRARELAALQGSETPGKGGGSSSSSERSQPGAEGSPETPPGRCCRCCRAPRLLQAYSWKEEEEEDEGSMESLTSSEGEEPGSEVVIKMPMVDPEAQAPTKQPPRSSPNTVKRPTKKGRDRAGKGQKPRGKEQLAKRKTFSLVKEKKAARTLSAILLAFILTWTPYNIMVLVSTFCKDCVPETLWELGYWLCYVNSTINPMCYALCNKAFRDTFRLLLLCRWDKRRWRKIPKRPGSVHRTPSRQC

| SMILES | activation | Potency |
| --- | --- | --- |
| CCOC(=O)c1cncn1C(C)c1ccccc1 (stereo not given) | -0.253% [at 35.3 µM] (inactive) |  |
| CC(=O)C(Cl)Cl | 0.127% (inactive) |  |
| CC(C)OC(=O)Nc1ccccc1 |  | inactive |
| NC(=O)CCl | 0.0745% (inactive) |  |
| Cc1ccc(N)c(N)c1 |  | inactive |
| CCCCCCCCCC(CC)c1ccc(S(=O)(=O)O)cc1 (stereo not given) |  | inactive |
| CN(C)C(=O)Nc1ccc(Cl)cc1 |  | inactive |
| CCCC[N+]1(C)CCCC1 (tested in a mixture with another compound) |  | 4.96 µM (active) |
| CCOP(=S)(OCC)SCn1c(=O)oc2cc(Cl)ccc21 |  | inactive |
| CCN(CC)C(=S)S |  | inactive |
| O=S(=O)(c1ccc(O)cc1)c1ccc(O)cc1 |  | inactive |
| CN(C)N=O |  | inactive |
| CCCCCCCCCCCCBr | 0.23% (inactive) |  |
| Cl/C=C\CCl | -0.626% (inactive) |  |
| CCN(Cc1ccc(Cl)nc1)/C(=C/[N+](=O)[O-])NC | -0.0673% [at 35.3 µM] (inactive) |  |
| c1ccc(Nc2ccc3ccccc3c2)cc1 |  | inactive |
| O=C(NC(=O)c1ccccc1Cl)Nc1ccc(OC(F)(F)F)cc1 | -0.0206% (inactive) |  |
| CC(C)C1(C)N=C(c2nc3ccccc3cc2C(=O)O)NC1=O (stereo not given) |  | inactive |
| CCCCOC(=O)c1ccccc1C(=O)O | 0.0507% (inactive) |  |
| N#Cc1cccnc1 |  | inactive |

| SMILES | activation | Potency |
| --- | --- | --- |
| Sc1ccccc1Cl | 0.276% [at 35.3 µM] (inactive) |  |
| O=P(Cl)(Cl)Cl | -0.0775% (inactive) |  |
| CC(=O)CCC(C)=O | 0.183% (inactive) |  |
| CCOC(=O)CC(SP(=O)(OC)OC)C(=O)OCC (stereo not given) |  | inactive |
| CC(=O)C(C)(C)C | -0.547% (inactive) |  |
| ClCc1ccccc1 | -0.563% (inactive) |  |
| COc1ccc2c3c1O[C@H]1[C@H](O)CC[C@H]4[C@@H](C2)N(C)CC[C@@]341 | -0.0103% (inactive) |  |
| C=CC#N |  | inactive |
| CCCCCCCCC(=O)NCc1ccc(O)c(OC)c1 |  | inactive |
| CCN(CC)CCN1C(=O)CN=C(c2ccccc2F)c2cc(Cl)ccc21 | -0.549% [at 35.3 µM] (inactive) |  |
| CCCC(=O)Cl | 0.293% (inactive) |  |
| CCCCCCOC(=O)c1ccccc1C(=O)OCCCCCC |  | inactive |
| CCC[CH2][Sn]([Cl])([CH2]CCC)[CH2]CCC |  | 21.9 µM (active) and 38.9 µM (active) |
| CCCCCCCCCCCCCC[P+](CCCCCC)(CCCCCC)CCCCCC |  | inactive |
| N#Cc1c(Cl)c(Cl)c(Cl)c(C#N)c1Cl |  | inactive |
| CC(Cl)Cl | 0.495% (inactive) |  |
| CC(C#N)CCC#N (stereo not given) |  | inactive |
| COC(=O)Nc1nc2ccccc2[nH]1 |  | inactive |
| CCCCC(CC)COC(=O)c1c(Br)c(Br)c(Br)c(Br)c1C(=O)OCC(CC)CCCC (stereo not given) | -0.292% [at 35.3 µM] (inactive) |  |
| Nc1ccc(N=Nc2ccc(-c3ccc(N=Nc4c(S(=O)(=O)O)cc5cc(S(=O)(=O)O)c(N=Nc6ccccc6)c(O)c5c4N)cc3)cc2)c(N)c1 | -1.56% [at 35.3 µM] (inactive) |  |

Source: PubChem BioAssay (Tox21)
